The supplement of paper PMC11732987, “Enantioselective OTUD7B fragment discovery through chemoproteomics screening and high-throughput optimisation” (Communications Chemistry, 2025)

Key:
Assay in all cases: log2 ratio of Biotin-Ahx-Ub-VS probe labelling (fragment/DMSO); higher = less target engagement (more negative = stronger competition), active = hit call of the paper (q ≤ 0.05, log2 ratio ≤ -1)
Conditions in all cases: compound concentration: 200 uM; treatment time: 3 h
[1] = target: USP34 (UniProt Q70CQ2)
USP34, sequence (Q70CQ2 whole entry, the tested form may be a part): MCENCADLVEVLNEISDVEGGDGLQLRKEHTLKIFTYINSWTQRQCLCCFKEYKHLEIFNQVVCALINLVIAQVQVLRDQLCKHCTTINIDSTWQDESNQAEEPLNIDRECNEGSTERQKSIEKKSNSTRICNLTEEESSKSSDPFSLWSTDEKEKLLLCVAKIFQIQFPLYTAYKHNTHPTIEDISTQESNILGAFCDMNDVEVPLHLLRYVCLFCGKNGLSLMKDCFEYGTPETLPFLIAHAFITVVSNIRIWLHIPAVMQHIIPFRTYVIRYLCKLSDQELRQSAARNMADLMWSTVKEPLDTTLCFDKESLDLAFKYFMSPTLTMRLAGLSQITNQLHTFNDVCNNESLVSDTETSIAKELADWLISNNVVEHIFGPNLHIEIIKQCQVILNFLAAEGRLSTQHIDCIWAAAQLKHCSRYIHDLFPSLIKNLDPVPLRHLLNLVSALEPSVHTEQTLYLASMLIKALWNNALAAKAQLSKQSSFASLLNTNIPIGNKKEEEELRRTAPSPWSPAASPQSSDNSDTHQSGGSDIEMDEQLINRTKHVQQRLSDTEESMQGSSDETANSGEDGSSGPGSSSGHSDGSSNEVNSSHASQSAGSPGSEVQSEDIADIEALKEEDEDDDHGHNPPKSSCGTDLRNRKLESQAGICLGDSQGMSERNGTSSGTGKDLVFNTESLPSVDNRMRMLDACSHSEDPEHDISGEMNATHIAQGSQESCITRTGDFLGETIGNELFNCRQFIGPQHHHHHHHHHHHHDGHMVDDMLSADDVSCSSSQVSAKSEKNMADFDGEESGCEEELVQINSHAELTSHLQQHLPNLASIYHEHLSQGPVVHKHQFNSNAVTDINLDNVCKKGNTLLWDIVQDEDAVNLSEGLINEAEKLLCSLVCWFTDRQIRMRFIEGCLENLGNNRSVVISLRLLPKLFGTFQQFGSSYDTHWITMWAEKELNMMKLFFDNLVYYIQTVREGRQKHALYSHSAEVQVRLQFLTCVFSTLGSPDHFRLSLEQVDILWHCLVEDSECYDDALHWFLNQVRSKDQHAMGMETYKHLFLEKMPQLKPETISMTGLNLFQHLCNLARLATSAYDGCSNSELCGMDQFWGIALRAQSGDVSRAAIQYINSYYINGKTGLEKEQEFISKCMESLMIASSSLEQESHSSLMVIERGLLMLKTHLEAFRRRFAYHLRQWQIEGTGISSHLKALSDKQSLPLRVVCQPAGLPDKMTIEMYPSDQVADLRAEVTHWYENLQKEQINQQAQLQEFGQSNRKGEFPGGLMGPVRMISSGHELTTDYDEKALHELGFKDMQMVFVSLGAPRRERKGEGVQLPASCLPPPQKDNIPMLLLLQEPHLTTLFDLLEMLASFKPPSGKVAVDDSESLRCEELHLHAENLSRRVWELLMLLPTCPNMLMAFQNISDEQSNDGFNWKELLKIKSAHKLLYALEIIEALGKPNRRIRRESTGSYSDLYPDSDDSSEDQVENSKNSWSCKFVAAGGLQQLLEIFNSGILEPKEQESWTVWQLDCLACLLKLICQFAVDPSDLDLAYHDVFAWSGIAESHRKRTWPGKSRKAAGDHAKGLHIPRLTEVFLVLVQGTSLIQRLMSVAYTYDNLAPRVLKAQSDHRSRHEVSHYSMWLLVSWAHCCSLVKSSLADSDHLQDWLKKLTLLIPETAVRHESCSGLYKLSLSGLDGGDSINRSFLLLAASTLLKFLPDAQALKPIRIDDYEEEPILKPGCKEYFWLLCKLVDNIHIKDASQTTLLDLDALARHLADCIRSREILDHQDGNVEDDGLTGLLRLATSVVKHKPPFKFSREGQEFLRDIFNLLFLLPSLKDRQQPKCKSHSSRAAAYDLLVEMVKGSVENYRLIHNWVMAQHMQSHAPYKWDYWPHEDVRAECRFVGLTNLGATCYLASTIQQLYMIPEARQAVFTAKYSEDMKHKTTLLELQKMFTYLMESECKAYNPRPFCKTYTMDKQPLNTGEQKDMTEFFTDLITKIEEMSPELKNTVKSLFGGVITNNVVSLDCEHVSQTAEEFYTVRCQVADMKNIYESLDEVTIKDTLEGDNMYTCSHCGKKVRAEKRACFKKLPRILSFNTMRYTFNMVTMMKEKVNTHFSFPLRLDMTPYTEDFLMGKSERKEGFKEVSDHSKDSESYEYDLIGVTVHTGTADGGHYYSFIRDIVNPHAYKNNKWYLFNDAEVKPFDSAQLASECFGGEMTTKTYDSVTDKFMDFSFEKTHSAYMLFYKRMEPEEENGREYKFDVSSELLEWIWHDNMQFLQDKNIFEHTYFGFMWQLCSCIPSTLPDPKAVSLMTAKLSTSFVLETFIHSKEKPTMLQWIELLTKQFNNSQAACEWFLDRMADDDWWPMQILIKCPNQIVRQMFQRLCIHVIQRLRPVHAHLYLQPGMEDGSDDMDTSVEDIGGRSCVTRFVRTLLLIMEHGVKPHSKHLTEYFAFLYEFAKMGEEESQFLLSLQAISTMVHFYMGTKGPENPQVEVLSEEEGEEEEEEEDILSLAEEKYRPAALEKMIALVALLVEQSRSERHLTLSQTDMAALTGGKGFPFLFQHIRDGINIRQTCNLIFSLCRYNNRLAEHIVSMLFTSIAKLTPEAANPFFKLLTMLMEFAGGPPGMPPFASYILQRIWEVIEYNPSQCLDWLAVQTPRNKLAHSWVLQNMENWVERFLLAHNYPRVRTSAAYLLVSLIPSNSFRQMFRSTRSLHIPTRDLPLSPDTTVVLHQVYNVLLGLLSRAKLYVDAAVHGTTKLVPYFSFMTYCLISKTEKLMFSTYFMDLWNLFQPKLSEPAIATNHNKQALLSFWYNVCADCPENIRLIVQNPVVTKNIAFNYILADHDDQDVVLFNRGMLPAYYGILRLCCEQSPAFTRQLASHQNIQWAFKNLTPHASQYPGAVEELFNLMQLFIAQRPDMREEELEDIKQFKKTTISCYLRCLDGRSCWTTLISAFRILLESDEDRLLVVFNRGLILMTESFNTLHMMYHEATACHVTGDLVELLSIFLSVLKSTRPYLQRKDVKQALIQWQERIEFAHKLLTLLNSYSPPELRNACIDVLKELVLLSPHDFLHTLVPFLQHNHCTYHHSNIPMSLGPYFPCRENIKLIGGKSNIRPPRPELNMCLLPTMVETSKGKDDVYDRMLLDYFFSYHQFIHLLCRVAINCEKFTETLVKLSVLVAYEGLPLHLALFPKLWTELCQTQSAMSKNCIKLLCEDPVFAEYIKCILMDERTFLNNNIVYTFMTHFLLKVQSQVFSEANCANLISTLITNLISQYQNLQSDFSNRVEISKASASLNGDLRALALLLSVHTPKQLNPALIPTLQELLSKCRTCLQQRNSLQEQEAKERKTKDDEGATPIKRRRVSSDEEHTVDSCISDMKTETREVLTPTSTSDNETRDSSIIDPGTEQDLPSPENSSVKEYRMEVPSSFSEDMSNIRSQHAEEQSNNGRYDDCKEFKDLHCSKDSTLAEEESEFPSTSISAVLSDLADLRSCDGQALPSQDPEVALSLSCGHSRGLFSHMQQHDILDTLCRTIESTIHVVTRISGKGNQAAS
How it was run: (§1)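 The table lists average log2 ratios of fragment over vehicle, from an unpaired t-test on global-median-normalised Spectronaut label-free quantities. Proteins with ≥2 unique peptides were used. Samples were HEK293T lysate (495 µg) treated in triplicate with fragment at 200 µM or vehicle for 3 h, then with Biotin-Ahx-Ub-VS (0.5 µM final) for 1 h, with labelled DUBs NeutrAvidin-enriched and run by diaPASEF LC-MS/MS.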

[2] = target: T1, USP36 (UniProt Q9P275)
T1 sequence (whole entry): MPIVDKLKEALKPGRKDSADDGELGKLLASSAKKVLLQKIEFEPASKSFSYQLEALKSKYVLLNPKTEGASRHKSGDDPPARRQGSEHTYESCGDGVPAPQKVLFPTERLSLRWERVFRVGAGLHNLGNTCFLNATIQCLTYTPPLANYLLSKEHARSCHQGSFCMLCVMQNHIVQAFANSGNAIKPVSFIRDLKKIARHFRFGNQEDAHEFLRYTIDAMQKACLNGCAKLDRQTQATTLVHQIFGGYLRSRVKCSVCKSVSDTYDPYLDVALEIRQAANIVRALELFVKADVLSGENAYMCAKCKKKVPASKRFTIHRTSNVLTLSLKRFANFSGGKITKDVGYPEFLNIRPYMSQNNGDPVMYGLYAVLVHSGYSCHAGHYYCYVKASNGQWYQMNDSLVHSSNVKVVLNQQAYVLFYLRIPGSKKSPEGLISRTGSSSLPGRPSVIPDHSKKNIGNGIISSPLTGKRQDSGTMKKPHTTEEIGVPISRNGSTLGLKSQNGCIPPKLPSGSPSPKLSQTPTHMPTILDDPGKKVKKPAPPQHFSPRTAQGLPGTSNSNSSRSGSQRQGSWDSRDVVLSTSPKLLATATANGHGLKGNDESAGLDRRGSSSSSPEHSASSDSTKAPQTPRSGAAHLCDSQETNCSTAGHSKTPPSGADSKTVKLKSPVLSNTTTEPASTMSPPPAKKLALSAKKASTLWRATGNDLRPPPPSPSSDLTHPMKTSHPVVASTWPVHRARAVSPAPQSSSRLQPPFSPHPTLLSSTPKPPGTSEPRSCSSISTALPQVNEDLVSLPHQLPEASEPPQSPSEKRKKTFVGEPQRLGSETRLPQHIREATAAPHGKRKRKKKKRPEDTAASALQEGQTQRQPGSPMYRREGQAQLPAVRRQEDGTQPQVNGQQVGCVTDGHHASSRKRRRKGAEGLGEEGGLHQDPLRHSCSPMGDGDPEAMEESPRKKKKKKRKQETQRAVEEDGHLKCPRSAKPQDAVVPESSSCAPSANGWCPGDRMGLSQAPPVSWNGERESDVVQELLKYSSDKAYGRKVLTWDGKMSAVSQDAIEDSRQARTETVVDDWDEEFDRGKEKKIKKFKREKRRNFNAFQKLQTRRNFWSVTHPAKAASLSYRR
How it was run: as §1

[3] = target: T2, USP38 (UniProt Q8NB14)
T2 sequence (whole entry): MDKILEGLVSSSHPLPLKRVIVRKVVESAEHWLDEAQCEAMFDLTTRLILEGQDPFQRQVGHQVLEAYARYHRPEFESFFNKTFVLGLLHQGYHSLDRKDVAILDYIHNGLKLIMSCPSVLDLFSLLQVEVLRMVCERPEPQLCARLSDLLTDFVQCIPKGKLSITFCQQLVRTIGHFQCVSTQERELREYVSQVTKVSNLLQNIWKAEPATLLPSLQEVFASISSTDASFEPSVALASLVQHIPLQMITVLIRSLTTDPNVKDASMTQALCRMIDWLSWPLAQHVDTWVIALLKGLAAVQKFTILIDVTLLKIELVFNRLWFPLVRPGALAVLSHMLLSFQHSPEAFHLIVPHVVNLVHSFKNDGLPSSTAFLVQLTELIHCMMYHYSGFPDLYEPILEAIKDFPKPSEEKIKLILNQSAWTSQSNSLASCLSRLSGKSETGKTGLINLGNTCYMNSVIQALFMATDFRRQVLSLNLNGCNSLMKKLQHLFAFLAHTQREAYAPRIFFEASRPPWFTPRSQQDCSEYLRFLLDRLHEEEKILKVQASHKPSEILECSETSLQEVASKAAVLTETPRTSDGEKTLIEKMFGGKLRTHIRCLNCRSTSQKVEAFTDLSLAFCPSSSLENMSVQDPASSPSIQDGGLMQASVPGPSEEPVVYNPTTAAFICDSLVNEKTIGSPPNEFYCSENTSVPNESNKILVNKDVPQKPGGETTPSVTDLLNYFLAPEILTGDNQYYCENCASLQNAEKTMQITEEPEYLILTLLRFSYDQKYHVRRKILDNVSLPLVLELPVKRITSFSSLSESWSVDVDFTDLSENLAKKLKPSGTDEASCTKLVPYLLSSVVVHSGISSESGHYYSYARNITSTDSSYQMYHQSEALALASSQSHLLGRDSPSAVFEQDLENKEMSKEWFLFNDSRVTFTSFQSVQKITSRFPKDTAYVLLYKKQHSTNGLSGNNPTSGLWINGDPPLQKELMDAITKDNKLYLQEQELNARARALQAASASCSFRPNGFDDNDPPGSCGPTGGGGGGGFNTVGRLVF
How it was run: as §1

[4] = target: T3, USP39 (UniProt Q53GS9)
T3 sequence (whole entry): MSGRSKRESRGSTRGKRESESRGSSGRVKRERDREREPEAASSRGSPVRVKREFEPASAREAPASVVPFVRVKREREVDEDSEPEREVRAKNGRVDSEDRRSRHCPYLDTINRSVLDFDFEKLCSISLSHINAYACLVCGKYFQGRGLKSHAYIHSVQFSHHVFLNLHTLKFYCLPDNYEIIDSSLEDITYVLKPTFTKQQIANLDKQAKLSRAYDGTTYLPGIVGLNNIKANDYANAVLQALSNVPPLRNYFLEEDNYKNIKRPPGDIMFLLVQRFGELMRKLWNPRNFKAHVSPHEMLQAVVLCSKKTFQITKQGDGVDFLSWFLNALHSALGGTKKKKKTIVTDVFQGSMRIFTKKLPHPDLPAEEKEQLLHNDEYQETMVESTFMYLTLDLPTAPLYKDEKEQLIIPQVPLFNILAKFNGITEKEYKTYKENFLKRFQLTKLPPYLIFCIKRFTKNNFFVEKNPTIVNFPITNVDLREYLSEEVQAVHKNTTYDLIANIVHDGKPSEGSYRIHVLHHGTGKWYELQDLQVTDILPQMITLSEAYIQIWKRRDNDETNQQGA
How it was run: as §1

[5] = target: T4, USP4 (UniProt Q13107)
T4 sequence (whole entry): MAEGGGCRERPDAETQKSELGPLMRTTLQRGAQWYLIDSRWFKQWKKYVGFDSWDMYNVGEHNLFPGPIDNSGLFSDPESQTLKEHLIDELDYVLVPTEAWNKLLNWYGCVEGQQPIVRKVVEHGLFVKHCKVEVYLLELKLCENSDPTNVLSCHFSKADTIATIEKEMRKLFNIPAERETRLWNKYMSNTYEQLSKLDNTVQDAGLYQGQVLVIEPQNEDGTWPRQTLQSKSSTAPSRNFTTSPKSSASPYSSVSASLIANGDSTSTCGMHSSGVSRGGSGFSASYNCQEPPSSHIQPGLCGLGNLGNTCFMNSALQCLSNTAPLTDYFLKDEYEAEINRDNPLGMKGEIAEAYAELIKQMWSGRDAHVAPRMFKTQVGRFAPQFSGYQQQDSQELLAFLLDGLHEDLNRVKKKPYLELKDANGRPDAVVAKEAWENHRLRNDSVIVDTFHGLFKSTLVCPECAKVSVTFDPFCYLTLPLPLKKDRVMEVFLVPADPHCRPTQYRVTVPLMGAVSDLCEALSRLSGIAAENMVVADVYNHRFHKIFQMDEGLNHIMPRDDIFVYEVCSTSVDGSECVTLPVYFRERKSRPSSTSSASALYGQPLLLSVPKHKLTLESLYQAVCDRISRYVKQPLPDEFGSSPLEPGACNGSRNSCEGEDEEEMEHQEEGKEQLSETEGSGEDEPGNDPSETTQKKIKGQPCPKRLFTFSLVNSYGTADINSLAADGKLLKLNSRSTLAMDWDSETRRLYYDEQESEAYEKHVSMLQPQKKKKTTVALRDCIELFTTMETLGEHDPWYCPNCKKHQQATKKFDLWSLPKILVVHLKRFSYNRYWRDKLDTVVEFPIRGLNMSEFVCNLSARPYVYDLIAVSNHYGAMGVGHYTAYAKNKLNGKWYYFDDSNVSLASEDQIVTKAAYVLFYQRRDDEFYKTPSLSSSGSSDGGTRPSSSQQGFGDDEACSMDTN
How it was run: as §1

Measured: log2 ratio of Biotin-Ahx-Ub-VS probe labelling

CCN(C(=O)CCl)C1CCS(=O)(=O)C1 (stereo not given)
inactive: [1] -0.11 | [2] -0.152 | [3] -0.0197 | [4] -0.0969 | [5] 0.159
